Assay results: PubChem BioAssay (NCI)
Compounds without any hit were thinned out: in the full panel of roughly 83,000, 20% have a hit.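 Assay: single dose, 48 h. Readout: percent growth (0 = no net growth; negative = cell death). Active: <10.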 A number with no mark means an inactive call. Calls of active or inactive are those of the source.

How the values were obtained:
Test in all cases: NCI-60 one-dose screen, 48 h (100 = growth as untreated, 0 = no growth, -100 = all killed)
Conditions in all cases: 10 µM
[1] = test system: HCT-15 colon
[2] = test system: HT29 colon
[3] = test system: SNB-75 CNS
[4] = test system: SNB-19 CNS
[5] = test system: U251 CNS
[6] = test system: PC-3 prostate
[7] = test system: SK-MEL-5 melanoma
[8] = test system: UACC-62 melanoma
[9] = test system: LOX IMVI melanoma
[10] = test system: SK-MEL-28 melanoma

Row | Compound | growth [1] | growth [2] | growth [3] | growth [4] | growth [5] | growth [6] | growth [7] | growth [8] | growth [9] | growth [10]
1 | Cc1ccc2nc(-c3ccc(-c4nnc(SCC(=O)Nc5ccc(Cl)cc5)o4)cc3)[nH]c2c1 | 21.9% | 31.2% | 101% | 26.7% | -21% (active) | 14% | 83.9% | 56.3% | -45.6% (active) | 39.7%
2 | O=C(Cn1nc(-c2ccccc2)ccc1=O)NNC(=S)NC1CCCCC1 | 97.9% | 127% | 96.6% | 100% | 102% | 96.4% | 100% | 96.2% | 99% | 108%
3 | COc1cc(/C=N/NC(=O)c2ccc3nc(-c4ccc(Cl)cc4)[nH]c3c2)cc(OC)c1OC | 55.7% | -50.2% (active) | -47.5% (active) | -94.1% (active) | -86.6% (active) | -41.6% (active) | -82.6% (active) | -76.7% (active) | -81.1% (active) | -87.9% (active)
4 | N#Cc1c(NC(=O)c2cccc(C(F)(F)F)c2)sc2c1CCC(O)=C2 | 20.6% | 80.4% | 46.7% | 42.4% | 39.7% | 39% | -38.3% (active) | 11.5% | 33.9% | 33.9%
5 | O=c1oc2ccc(-c3ccc(F)cc3F)cc2c(=O)n1-c1ccc(F)cc1 | 5.32% (active) | 59.6% | -14% (active) | 13.3% | 18% | 0.638% (active) | -77.9% (active) | -50.2% (active) | 1.46% (active) | -0.667% (active)
6 | O=C(c1ccc([N+](=O)[O-])c([N+](=O)[O-])c1O)n1[nH]c(=O)c2ccccc2c1=O | 39.1% | 66.7% | 93.5% | 72.9% | 61.1% | 74.1% | 77.8% | 60.3% | 56.6% | 92.7%
7 | COc1cccc(-c2ccnc(/N=C(\N)Nc3ccc(S(=O)(=O)Nc4nc(C)cc(C)n4)cc3)n2)c1 | 104% | 106% | 77.5% | 101% | 101% | 91.2% | 99.6% | 102% | 85.8% | 112%
8 | CN(C)CCNC(=O)OCCCCOc1cc(O)c2c(=O)cc(-c3ccccc3)oc2c1 | -51.8% (active) | -54.4% (active) | 103% | -32.7% (active) | -64.1% (active) | 10.3% | -100% (active) | -88.4% (active) | -100% (active) | -91.5% (active)
9 | CN1C(=O)N(C)C2SC(N/N=C/C=C/c3ccccc3)=NC21 (stereo not given) | 37.2% | 73.2% | 89.7% | 72.5% | 79.2% | 75.5% | 57.9% | 41.7% | 68.1% | 69.5%
10 | O=C(Nc1cccc(C(F)(F)F)c1)c1cncc(C#Cc2cnc3ccc(N4CCOCC4)nn23)c1 | -16.7% (active) | 5.68% (active) | -39.9% (active) | -6.03% (active) | -3.92% (active) | 6.2% (active) | -66.9% (active) | -22.1% (active) | -87.9% (active) | -17.8% (active)
11 | CCN1CCN(Cc2ccc(NC(=O)c3cccc(-n4cc(-c5ccc(NC(C)=O)nc5)nn4)c3)cc2C(F)(F)F)CC1 | 83.9% | 61.7% | 104% | 122% | 86.6% | 112% | 87.3% | 82.4% | 72.4% | 53.3%
12 | Nc1nc(Nc2ccc(Cl)cc2)n(Cc2cccc(Br)c2)n1 | -52.7% (active) | 11.4% | -23.9% (active) | -12.3% (active) | -12.4% (active) | 0.572% (active) | -100% (active) | -82.3% (active) | -84.6% (active) | -61.1% (active)
13 | Nc1nc(-c2ccccc2)cs1 | 23.7% | 78.6% | 59.2% | 77% | 28.3% | 25.1% | 59.1% | 53.4% | 22% | 87.9%
14 | O=C(CSc1nnc(-c2c[nH]c3ccccc23)n1-c1ccccc1)Nc1ccc(C(=O)/C=C/c2ccc(Br)cc2)cc1 | 68.1% | 86.6% | 86.6% | 77% | 81.6% | 66% | 90.5% | 66.4% | 81.6% | 94%
15 | COc1ccc(CN2[C@@H](C(=O)NCc3ccc(C(=O)NO)cc3)Cc3c([nH]c4ccccc34)[C@@H]2C)cc1 | 19.1% | 17.6% | 15.8% | 40.3% | 33% | 29% | -21.1% (active) | -20.9% (active) | 1.67% (active) | 17.6%
16 | COc1ccc2nc(Cl)c(-c3cc(-c4ccccc4)nc(N)n3)cc2c1 | -64.5% (active) | 7.7% (active) | -1.67% (active) | 7.38% (active) | -62.4% (active) | 33.6% | 66% | 28.4% | -86% (active) | 61.4%
17 | Cc1ccc(-c2nc3ccc(C(=O)N=Nc4c(O)[nH]c5ccc(Br)cc45)cc3[nH]2)cc1 | 96.6% | 47.9% | 107% | 46.1% | -76% (active) | 62.6% | 84.1% | 98% | -27.8% (active) | 99.3%
18 | COc1cccc2nc(Nc3cccc(NC(=O)c4ccc(CN5CCCN(C)CC5)c(C(F)(F)F)c4)c3)ccc12 | -100% (active) | -72% (active) | -84.5% (active) | -99.3% (active) | -55.6% (active) | -69.8% (active) | -96.9% (active) | -74.1% (active) | -98.8% (active) | -100% (active)
19 | CN(CCO)c1oc(-c2ccccc2)nc1[P+](c1ccccc1)(c1ccccc1)c1ccccc1 | 51.4% | 7.78% (active) | -2.5% (active) | 9.54% (active) | 15.3% | 10.8% | -93.3% (active) | -30.2% (active) | -67.2% (active) | 12%
20 | O=C(NO)c1ccc(CNC(=O)[C@H]2Cc3c([nH]c4ccccc34)[C@H](c3ccccc3)N2)cc1 | 72.4% | 20.2% | 52.3% | 39.4% | 13.4% | 33.3% | 8.18% (active) | -24.5% (active) | 19.6% | 6.06% (active)
21 | COc1ccc2nc(Nc3cccc(NC(=O)c4ccc(CN5CCN(C)CC5)c(C(F)(F)F)c4)c3)ccc2c1 | -83.4% (active) | -73.9% (active) | -39.5% (active) | -96.8% (active) | -77.5% (active) | -8.06% (active) | -100% (active) | -93% (active) | -100% (active) | -96.9% (active)
22 | COc1ccc(/C=C/C(=O)c2ccc(N3CCN(C)CC3)cc2)c(C(F)(F)F)c1 | -68.5% (active) | -52% (active) | 97.7% | 54.5% | 5.33% (active) | 43.5% | 36.7% | -31.4% (active) | -86.4% (active) | 52%
23 | N#Cc1ccc(-c2nn(-c3ccc(C(=O)O)cc3)cc2CNc2ccc(Oc3ccccc3)cc2)cc1 | 49.7% | 34.4% | 101% | 28.6% | 33.9% | 29.5% | 70% | 21.9% | 24.1% | 21.3%
24 | CN(C)c1nc(NCCNS(=O)(=O)c2ccc(C(=O)/C=C/c3ccccc3)cc2)nc(Nc2ccc(F)cc2)n1 | -67.2% (active) | -59.8% (active) | 87.3% | 41.7% | -56.2% (active) | 16.4% | 30.2% | 26.5% | -100% (active) | 31.4%
25 | Cc1ccc(C(=O)CSc2nnc(-c3c[nH]c4ccccc34)n2-c2ccccc2)cc1 | 43.8% | 7.13% (active) | -1.21% (active) | 19.7% | 9.78% (active) | 43% | 32.9% | 23.9% | -19.5% (active) | 49%
26 | O=C(c1ccccc1)n1ccc(-c2cc3cc(Br)ccc3oc2=O)n1 | 22.8% | 63.5% | 66.1% | 34.5% | 27.8% | 28.2% | 10.6% | -21.1% (active) | 2.5% (active) | 24.4%
